Assay outcomes as filed in PubChem BioAssay.
HEK293 tox: cytotoxicity in counter-screen for GLP-1R inverse agonists; Potency, µM (highest dose often 38.3 µM), for inactives: at the top dose activity change, negative = inhibition, hits mostly inhibitors; HEK293 cAMP-luciferase reporter cells, luminescence, 24 h; hit rate 0.13% among 410,000;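 note: loss of luciferase light is scored as toxicity; potency is the fitted concentration of half-maximal effect; % is set by controls: 0 for no effect and ±100 for the full control effect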
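Seeding density was 200 cells/uL; after overnight-length (12 h) culture, 23 nL compounds went on for 24 h at 37 °C. Readout used a luciferase detection reagent, luminescence taken after 12 min at room temperature.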
TRHR enhancer: allosterically enhances the human TRH receptor | P34981 | TRHR cells, fluo-8 calcium fluorescence, EC20 TRH enhancement | enhancement, % at 2 µM | hit rate 0.66% among 360,000 | AID 493056; in the data active = enhancement above about 30%; note: 0% is about no effect
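Enhancer read-out: after compound pinning and an initial kinetic agonist-mode read, an EC20 of TRH (10 nM final) was injected and fluo-8 calcium signal (Ex 480/Em 530) followed at 1 s/cycle for 100 cycles in TRHR-expressing cells.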
GLP1R ag: activates the human GLP-1 receptor; P43220; HEK293 GLP-1R CRE-luciferase, luminescence, 4-6 h; cells express a hypersensitive GLP-1R form; Potency, µM (highest dose often 45.6 µM), for inactives: top-dose activation, usual class: activators; hit rate 0.007% among 380,000; AID 624172; note: potency is the fitted concentration of half-maximal effect; % of control where 0% means no effect
Target sequence (P43220 whole entry, looked up): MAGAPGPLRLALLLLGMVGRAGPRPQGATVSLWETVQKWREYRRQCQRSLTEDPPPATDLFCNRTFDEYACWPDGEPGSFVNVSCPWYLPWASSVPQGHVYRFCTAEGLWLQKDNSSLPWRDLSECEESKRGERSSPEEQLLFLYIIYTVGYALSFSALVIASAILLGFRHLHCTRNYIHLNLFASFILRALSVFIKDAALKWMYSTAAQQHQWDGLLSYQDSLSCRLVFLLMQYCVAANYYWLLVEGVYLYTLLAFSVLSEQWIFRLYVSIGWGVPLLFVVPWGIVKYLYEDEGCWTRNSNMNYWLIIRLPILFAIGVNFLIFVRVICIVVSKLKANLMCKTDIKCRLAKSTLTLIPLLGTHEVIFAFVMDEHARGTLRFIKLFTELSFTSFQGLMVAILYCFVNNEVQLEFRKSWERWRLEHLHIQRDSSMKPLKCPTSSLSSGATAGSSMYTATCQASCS
GLP-1R inv ag: GLP-1 receptor (human) inverse agonism; HEK293 GLP-1R CRE-luciferase, luminescence, 24 h; GLP-1R form is constitutively active; Potency, µM (titrated, usually from 38.3 µM), without a hit: top-dose activity change, negative = inhibition, most hits filed as inhibitors; hit rate 1.6% among 410,000; note: potency is the fitted concentration of half-maximal effect; % is set by controls: 0 for no effect and ±100 for the full control effect; nearly all actives have a fitted effect of over 55% in size
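Cells are plated, allowed 12 hours at 37 deg C, then treated with compounds for 24 hr before luciferase detection reagent is added and luminescence is read after 12 min at room temperature. The HEK293 line carries constitutively active GLP-1R with a cAMP-responsive reporter.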
PTHR1 agonist: activates the human parathyroid hormone receptor PTHR1 | AID 743266 | HEK293 GP2 PTHR1 cells, GloSensor cAMP luminescence, 1 h | Potency, µM (top dose mostly 115 µM), for the others: at the highest dose activation, hits mostly activators | Q03431 | hit rate 0.075% among 410,000; note: potency is the fitted concentration of half-maximal effect; nearly all actives have a fitted effect of over 55% in size
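HEK-293-derived GP2 cells expressing PTHR1 and a GloSensor cAMP reporter, 3,000/well, plated overnight, given luciferin plus IBMX (each 0.5 mM as added) for 1 h at 37 °C, then compound for 1 h at 37 °C. Luminescence was read after 15 min at room temperature.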
TRHR agonist: agonists of human TRH receptor; P34981; TRHR cells, calcium flux fluo-8, FDSS agonist mode; activation, % at 2 µM; hit rate 0.18% among 360,000; in the data active = activation above about 30%; note: 0% is about no effect
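In this calcium-flux screen, cells bearing human TRHR are dye-loaded with fluo-8, baselined for 10 cycles, then exposed to library compounds; positive kinetic calcium responses during the agonist phase mark hits, with TRH as control.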
* = called active by the depositor; i = inactive; ? = inconclusive; . = no result given; ! = not active in a repeat; [ ] = remark or other dose. Compounds with a hit are over-represented: about 2.4% of the library has one in this group of screens. Unless noted, calls come from the whole dose curve; as a rule, active = well fitted curve in the direction sought with a large enough effect; inconclusive = small, poorly fitted or top-dose-only effect, or another doubt; inactive = no such curve, though single readings can be large; an effect the other way counts as inactive or inconclusive.

SMILES	HEK293 tox	TRHR enhancer	GLP1R ag	GLP-1R inv ag	PTHR1 agonist	TRHR agonist
CC(C)(C)c1ccc(C(=O)NCCc2csc(-c3ccc(Cl)cc3)n2)cc1	-4%	-4	.	10µM*	i	1
CC(C)N(C(=O)CSc1nc2ccccc2n1Cc1ccc(F)cc1)C(C)C	?	-11	4%	2.8µM*	-8%	1
CC(C)Cc1ccc(C(=O)Nc2ccc(Cc3ccncc3)cc2)o1	-11%	38*	-3%	?	-93%	0
Cc1nn(CCC(=O)NNC(=S)Nc2ccc(F)cc2)c(C)c1Br	-24%	-4	2%	-20%	i	-1
O=C(Nc1c(-c2ccccc2)nc2ccccn12)c1ccc(Br)cc1	-25%	0	0%	11µM*	-12%	0
Cc1ccccc1-c1nc(CN2CCC(C(=O)NC3CC3)CC2)c(C)o1	-14%	0	12%	-24%	i	0
Cc1ncsc1C(=O)N1N=C2/C(=C/c3ccc(N4CCOCC4)cc3)CCCC2C1c1ccc(N2CCOCC2)cc1 (configuration not stated)	-23%	-2	21%	-5%	-6%	2
CC(Nc1nc(-c2cccnc2)nc2ccccc12)c1ccccc1 (configuration not stated)	-31%	.	6%	?	i	.
CO/N=C(\C(=O)N[C@@H]1C(=O)N2C(C(=O)[O-])=C(C[n+]3cccc4c3CCCC4)CS[C@H]12)c1csc(N)n1	.	.	-2%	.	.	.
NC(=O)c1oc2ccccc2c1NC(=O)c1nc2ccccc2s1	2%	5	-26%	54%	i	1
COc1ccc(CNC(=O)c2ccc(NC(=O)N3CCCCc4ccccc43)cc2)c(OC)c1	9%	5	.	11µM*	i	1
CCNC(=S)NNC(=O)c1ccc(=O)n(Cc2ccccc2)c1	-1%	-2	5%	31%	i	-3
Oc1sc(C=Nc2ccccc2)c2ccccc12	166%	4	11%	-10%	-10%[57.5 µM]	39*
CCOC(=O)c1ccc(NC(=O)CCC(=O)N2CCSc3ccccc32)cc1	?	13	.	?	-25%	1
c1ccc(CCn2nnnc2C(c2cccs2)N2CCN(Cc3ccc4c(c3)OCO4)CC2)cc1 (configuration not stated)	?	-4	-1%	7.1µM*	-14%	0
Cn1c(=O)n(CC(=O)O)c(=O)c2c1nc1n2CCS1	7%	40*!	-3%	11%	i	-1
O=C(CSc1c2c(nc3ccccc13)CCC2)Nc1ccc(F)cc1	-21%	-7	.	?	0%	1
CCCCN1C(=O)C(CC(=O)NC2CCCCC2)CC(C(=O)N(C(C)C)C(C)C)=C1C (configuration not stated)	4%	.	15%	-12%	-22%	.
CC(C)CNC(=O)CN1C(=O)NC2(CCCc3ccccc32)C1=O (configuration not stated)	-17%	31*	8%	16%	i	-1
C=CCc1cc(Cl)ccc1OCCOCCNCCOC	?	1	4%	?	i	1
CC(=O)Nc1sc(/C(C#N)=C\c2cccc(Cl)c2)nc1-c1ccc(C)cc1	245%	-4	2%	1%	i	67*
COc1ccc(OCC(=O)Nc2ccc(N3CCN(C(=O)c4ccccc4)CC3)c(Cl)c2)cc1	7%	-1	0%	10µM*	-48%	1
COc1ccc(CCNC(=O)c2cc(S(=O)(=O)N3CCCCC3)ccc2Cl)cc1	20%	5	7%	8.9µM*	-23%	0
COc1cc(/C=N/N=C2/C(=O)Nc3ccccc32)ccc1O	?	5	6%	86%	i	1
Cc1ccc(CNC(=O)c2c3c(nc4ccccc24)C(=O)N(C2CCCCC2)C3)cc1	-5%	-1	.	11µM*	-20%	0
SMILES	HEK293 tox	TRHR enhancer	GLP1R ag	GLP-1R inv ag	PTHR1 agonist	TRHR agonist
Cc1ccc(-n2c(C)cc(/C=N/NC(=O)CN(c3ccc(C)cc3C)S(C)(=O)=O)c2C)cc1	-18%	10	-16%	10µM*	16%	0
CCOC(=O)C1(CCOc2ccccc2)CCN(Cc2cccc(OC)c2)CC1	4%	.	12%	11µM*	i	.
O=C(Nc1nccs1)C12CC3CC(C1)CC(C(=O)Nc1nccs1)(C3)C2	-14%	3	-23%	4.5µM*	-12%	-1
CC[C@]12c3[nH]c4cc(-c5ccco5)ccc4c3CCN1C(=O)[C@@H](CC(=O)NCCC1=CCCCC1)C[C@@H]2C(=O)N1CCN(C(=O)c2ccco2)CC1	-22%	.	1%	7.9µM*	5%	.
O=c1[nH]c(C2CCN(S(=O)(=O)c3ccc4c(c3)OCCO4)CC2)nc2c1nnn2Cc1cccc(F)c1	-9%	-13	24%	26%	-16%	1
CCn1c(SCC(=O)N(C)c2c(N)n(Cc3ccccc3)c(=O)[nH]c2=O)nc2ccccc21	-7%	31*	0%	6%	i	1
COc1ccc(Cl)cc1C(=O)CSc1nnnn1C1CCCC1	3%	-3	?	0%	i	-1
Cc1ccnc(NC2(C(F)(F)F)N=C3SCCN3C2=O)c1 (configuration not stated)	11%	5	0%	22%	i	0
CCCCN(Cc1ccco1)C(=O)c1cc2c(=O)[nH]c3ccc(C)cc3c2s1	-2%	-10	2%	-23%	i	4
COc1ccc(/C=N/NC(=O)c2cc(C)oc2C)cc1OCc1ccccc1	7%	-10	14%	?	-30%	0
CC(C)COC(=O)Nc1nnc(Cc2ccccc2)s1	-21%[7.66 µM]	5	14%	-13%[7.66 µM]	i	-1
COC(=O)c1cc(NC(=O)c2cccc(C(F)(F)F)c2)c(=O)oc1C	7%	0	9%	-6%	-13%	-2
CCc1ccc(NC(=O)N(Cc2cn(CC)c3ccccc23)C2CCCCC2)cc1	-39%	0	-6%	-76%	-24%	1
O=C(CSc1nc(-c2ccc(Cl)cc2)cs1)Nc1cccc([N+](=O)[O-])c1	-4%	-2	-2%	10µM*	-45%	-1
CCc1ccc(OCCNC(=O)c2ccccc2SCc2ccc(F)cc2)cc1	-4%	8	-2%	8.9µM*	-39%	2
CN(C)CCNc1nc2sc3c(c2c(=O)n1CCc1ccccc1)CCCCC3	?	2	8%	?	i	8
COc1ccccc1CNc1nc(Nc2ccccc2-n2cccn2)c2sccc2n1	-10%	.	33%	3.2µM*	-12%	.
COc1ccc(/C=C2\SC(=S)N(CCC(=O)NCCCn3ccnc3)C2=O)cc1	-6%	-2	-4%	?	-12%	0
